# Reference: the supplement of paper PMC10849652
# Targets with a hit are over-represented here; the source holds about 7,900 in all. About 0.6% of all pairs of compound and target were hits. A number with no mark means an inactive call.
# Compound: Cc1sc2c(c1C)C(c1ccc(Cl)cc1)=N[C@@H](CC(=O)OC(C)(C)C)c1nnc(C)n1-2
# Assay: log2 fold change, soluble protein after heating vs DMSO (PISA); higher = thermal stabilisation; K562 cells, 10 uM, 30 min; active = over 0.2 and 3.5 SD of the protein, either way, in both replicates (recomputed)
# In short: (§1)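 Soluble protein was quantified by TMTpro 16plex LC-MS/MS after channel sums were equalised. It was obtained as the supernatant after 21,000xg for 90 min from pooled aliquots of K562 cells (2×10^6 cells/mL, 10 μM compound, 30 min) heated for 3 min across 48°C-58°C and extracted in PBS with 0.5% NP-40 at 4°C. Thermal stability values are relative to control samples and come from duplicates. They are given as log2 fold changes.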
# UniProt P03891, sequence (P03891 whole entry, looked up): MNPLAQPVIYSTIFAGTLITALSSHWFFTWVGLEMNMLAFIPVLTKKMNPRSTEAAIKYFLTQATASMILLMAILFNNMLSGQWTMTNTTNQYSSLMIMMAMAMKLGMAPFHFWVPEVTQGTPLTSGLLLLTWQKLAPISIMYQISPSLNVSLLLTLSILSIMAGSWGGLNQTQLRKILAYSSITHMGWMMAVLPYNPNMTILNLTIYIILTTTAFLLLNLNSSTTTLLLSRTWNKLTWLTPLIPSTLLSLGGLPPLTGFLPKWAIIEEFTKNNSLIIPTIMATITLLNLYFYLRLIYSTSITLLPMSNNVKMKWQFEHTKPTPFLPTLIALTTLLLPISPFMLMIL
# UniProt P51948, sequence (P51948 whole entry, looked up): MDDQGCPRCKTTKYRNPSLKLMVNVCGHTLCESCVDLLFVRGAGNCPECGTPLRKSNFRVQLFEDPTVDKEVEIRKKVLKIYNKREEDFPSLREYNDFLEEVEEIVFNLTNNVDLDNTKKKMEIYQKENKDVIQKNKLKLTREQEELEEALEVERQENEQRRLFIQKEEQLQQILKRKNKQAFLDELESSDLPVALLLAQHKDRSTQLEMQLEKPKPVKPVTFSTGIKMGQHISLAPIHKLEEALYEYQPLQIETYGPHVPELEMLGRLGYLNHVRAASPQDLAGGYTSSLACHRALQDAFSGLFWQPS
# UniProt Q15014, sequence (Q15014 whole entry, looked up): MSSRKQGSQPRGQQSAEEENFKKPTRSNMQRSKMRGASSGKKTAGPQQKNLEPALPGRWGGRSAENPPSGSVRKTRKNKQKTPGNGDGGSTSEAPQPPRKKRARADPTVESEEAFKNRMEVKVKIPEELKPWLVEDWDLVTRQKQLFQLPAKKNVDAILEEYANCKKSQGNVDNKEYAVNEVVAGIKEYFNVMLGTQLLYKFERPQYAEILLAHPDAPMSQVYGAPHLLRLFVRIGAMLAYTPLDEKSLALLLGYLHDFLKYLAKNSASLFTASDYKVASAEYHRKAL
# UniProt Q9BUB5, sequence (Q9BUB5 whole entry, looked up): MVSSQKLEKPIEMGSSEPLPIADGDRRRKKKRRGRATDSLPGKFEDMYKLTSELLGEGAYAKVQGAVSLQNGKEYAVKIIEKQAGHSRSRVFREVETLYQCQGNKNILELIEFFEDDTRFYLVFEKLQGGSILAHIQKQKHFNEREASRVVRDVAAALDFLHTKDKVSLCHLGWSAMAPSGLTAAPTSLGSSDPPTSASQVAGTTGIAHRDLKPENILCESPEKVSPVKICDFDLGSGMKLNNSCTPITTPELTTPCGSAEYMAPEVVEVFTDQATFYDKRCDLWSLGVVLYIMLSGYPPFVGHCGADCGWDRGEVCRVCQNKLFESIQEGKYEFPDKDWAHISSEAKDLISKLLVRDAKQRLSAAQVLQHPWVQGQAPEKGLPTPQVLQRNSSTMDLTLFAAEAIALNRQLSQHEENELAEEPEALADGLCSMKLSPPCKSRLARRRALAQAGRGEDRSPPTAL
# UniProt Q9BZQ8, sequence (Q9BZQ8 whole entry, looked up): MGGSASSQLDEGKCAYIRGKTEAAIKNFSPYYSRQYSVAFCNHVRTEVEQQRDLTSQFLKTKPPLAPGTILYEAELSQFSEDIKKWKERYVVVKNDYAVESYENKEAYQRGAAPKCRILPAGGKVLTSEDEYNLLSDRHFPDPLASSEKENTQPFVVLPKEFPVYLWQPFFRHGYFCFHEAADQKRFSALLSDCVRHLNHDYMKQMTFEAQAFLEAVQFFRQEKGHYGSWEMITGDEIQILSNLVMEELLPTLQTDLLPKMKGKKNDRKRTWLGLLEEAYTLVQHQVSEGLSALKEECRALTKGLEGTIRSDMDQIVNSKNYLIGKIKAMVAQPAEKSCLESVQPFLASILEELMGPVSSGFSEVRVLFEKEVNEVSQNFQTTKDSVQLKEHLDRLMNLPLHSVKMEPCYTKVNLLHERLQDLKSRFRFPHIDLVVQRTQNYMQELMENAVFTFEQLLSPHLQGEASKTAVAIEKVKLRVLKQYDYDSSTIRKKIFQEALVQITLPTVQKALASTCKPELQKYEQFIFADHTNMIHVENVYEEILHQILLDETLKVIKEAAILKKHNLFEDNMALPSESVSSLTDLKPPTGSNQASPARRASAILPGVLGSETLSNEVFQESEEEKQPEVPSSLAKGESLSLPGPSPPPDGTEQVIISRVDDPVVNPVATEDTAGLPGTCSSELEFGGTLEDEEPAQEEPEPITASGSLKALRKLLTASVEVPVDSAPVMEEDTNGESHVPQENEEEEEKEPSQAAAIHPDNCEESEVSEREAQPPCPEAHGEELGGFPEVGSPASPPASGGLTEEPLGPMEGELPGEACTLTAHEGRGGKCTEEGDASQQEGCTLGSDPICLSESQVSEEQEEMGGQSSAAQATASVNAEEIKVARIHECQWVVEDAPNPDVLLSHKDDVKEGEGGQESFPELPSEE
# UniProt Q9H019, sequence (Q9H019 whole entry, looked up): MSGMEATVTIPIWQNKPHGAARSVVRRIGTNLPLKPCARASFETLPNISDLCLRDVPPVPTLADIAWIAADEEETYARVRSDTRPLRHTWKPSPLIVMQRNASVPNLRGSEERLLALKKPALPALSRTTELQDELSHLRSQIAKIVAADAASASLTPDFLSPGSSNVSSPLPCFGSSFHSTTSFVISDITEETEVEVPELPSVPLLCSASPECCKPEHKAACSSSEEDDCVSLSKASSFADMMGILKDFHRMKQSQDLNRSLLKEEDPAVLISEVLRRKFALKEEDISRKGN
# UniProt P43246, sequence (P43246 whole entry, looked up): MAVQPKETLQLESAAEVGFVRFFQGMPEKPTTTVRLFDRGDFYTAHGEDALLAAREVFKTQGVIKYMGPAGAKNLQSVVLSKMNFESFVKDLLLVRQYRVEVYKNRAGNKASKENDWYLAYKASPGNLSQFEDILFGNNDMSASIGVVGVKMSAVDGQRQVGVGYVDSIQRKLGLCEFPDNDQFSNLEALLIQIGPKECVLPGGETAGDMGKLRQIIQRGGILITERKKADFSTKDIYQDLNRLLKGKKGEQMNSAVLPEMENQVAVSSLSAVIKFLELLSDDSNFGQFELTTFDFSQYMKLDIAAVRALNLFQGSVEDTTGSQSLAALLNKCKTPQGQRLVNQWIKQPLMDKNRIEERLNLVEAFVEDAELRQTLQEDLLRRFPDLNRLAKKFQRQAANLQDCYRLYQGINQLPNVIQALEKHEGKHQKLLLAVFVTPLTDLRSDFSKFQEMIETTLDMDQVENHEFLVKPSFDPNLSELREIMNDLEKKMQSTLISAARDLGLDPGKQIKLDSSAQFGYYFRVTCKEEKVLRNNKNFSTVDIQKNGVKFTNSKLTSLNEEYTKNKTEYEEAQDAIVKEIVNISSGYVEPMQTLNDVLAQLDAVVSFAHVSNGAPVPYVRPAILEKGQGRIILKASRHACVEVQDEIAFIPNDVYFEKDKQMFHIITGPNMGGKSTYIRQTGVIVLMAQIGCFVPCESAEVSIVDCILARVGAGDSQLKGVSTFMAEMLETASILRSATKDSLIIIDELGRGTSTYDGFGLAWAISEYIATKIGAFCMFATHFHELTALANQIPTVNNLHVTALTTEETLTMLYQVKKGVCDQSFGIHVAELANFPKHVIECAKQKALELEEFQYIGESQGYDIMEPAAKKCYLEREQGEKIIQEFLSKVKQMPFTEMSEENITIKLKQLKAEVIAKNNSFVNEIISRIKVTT
# UniProt Q9H8H0, sequence (Q9H8H0 whole entry, looked up): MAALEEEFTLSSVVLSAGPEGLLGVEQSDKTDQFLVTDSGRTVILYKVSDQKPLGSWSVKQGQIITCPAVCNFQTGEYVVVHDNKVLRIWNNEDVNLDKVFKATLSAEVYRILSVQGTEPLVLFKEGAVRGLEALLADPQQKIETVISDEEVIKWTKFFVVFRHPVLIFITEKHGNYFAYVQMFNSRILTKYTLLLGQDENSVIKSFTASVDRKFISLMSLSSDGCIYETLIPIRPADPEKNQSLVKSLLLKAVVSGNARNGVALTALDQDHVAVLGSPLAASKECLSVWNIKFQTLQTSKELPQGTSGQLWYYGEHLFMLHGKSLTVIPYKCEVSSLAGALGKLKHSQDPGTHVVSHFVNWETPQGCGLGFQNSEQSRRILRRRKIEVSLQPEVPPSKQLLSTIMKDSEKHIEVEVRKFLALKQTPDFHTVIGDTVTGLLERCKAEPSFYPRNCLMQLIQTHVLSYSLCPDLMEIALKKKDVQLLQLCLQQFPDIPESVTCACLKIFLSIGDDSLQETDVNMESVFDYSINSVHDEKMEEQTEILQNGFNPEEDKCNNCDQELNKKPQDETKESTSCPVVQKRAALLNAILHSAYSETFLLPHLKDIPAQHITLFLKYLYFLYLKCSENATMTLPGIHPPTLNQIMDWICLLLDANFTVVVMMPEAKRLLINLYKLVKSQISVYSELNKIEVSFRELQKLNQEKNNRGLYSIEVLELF
# UniProt Q8WVJ2, sequence (Q8WVJ2 whole entry, looked up): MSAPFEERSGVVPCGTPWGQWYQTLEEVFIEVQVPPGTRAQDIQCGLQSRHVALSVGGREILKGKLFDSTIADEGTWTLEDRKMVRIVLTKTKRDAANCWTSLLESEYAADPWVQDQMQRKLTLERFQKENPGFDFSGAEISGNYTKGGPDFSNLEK
# UniProt O60361, sequence (O60361 whole entry, looked up): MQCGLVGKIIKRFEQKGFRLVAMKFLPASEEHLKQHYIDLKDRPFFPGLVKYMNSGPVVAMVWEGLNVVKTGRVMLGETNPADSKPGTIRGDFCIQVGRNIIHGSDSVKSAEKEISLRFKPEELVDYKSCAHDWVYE
# UniProt P56556, sequence (P56556 whole entry, looked up): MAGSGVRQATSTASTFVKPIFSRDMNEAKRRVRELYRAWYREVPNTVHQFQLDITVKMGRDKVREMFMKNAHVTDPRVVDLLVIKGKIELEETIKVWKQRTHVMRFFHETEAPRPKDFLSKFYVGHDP
# UniProt Q15102, sequence (Q15102 whole entry, looked up): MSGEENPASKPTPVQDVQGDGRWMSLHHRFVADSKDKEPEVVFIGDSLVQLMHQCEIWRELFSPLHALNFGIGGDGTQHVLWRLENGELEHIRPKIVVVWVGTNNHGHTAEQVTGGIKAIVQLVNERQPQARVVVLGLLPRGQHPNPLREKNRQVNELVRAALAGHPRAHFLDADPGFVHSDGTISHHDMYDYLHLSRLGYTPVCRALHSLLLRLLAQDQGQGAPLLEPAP
row,Target,log2 fold change
1,NAT14 (UniProt Q8WUY8),0.043
2,PAAF1 (UniProt Q9BRP4),-0.014
3,MKNK1 (UniProt Q9BUB5),0.03
4,MRPL34 (UniProt Q9BQ48),0.058
5,NIBAN1 (UniProt Q9BZQ8),0.028
6,OSBPL8 (UniProt Q9BZF1),-0.018
7,NMNAT1 (UniProt Q9HAN9),0.304
8,MSH2 (UniProt P43246),-0.037
9,NDUFA6 (UniProt P56556),-0.067
10,NDUFB1 (UniProt O75438),-0.138
11,NME2P1 (UniProt O60361),0.082
12,NCOR1 (UniProt O75376),0.016
13,PAFAH1B3 (UniProt Q15102),-0.132
14,MRPS27 isoform 2 (UniProt Q92552),0.035
15,NTMT1 (UniProt Q9BV86),-0.118
16,MKRN2 (UniProt Q9H000),0.122
17,NUDT16 (UniProt Q96DE0),-0.075
18,MIS12 (UniProt Q9H081),-0.117
19,MT-ND2 (UniProt P03891),-0.03
20,NUDCD2 (UniProt Q8WVJ2),0.017
21,MTFR1L (UniProt Q9H019),0.048
22,NAPG (UniProt Q99747),-0.023
23,OAT (UniProt P04181),-0.024
24,OPA1 isoform 2 (UniProt O60313),-0.03
25,MORF4L2 (UniProt Q15014),0.028
26,MMADHC (UniProt Q9H3L0),0.088
27,MYLK (UniProt Q15746),0.118
28,NOL11 (UniProt Q9H8H0),-0.014
29,MNAT1 (UniProt P51948),0.033
30,NUP210 (UniProt Q8TEM1),-0.013

# Compound: c1ccc([C@@H]2C[C@H]2NC2CCNCC2)cc1
# Assay: as above
# In short: as §1
row,Target,log2 fold change
1,NAT14 (UniProt Q8WUY8),-0.047
2,PAAF1 (UniProt Q9BRP4),0.008
3,MKNK1 (UniProt Q9BUB5),-0.009
4,MRPL34 (UniProt Q9BQ48),-0.051
5,NIBAN1 (UniProt Q9BZQ8),0.03
6,OSBPL8 (UniProt Q9BZF1),-0.002
7,NMNAT1 (UniProt Q9HAN9),0.02
8,MSH2 (UniProt P43246),0.01
9,NDUFA6 (UniProt P56556),-0.039
10,NDUFB1 (UniProt O75438),0.055
11,NME2P1 (UniProt O60361),-0.004
12,NCOR1 (UniProt O75376),-0.111
13,PAFAH1B3 (UniProt Q15102),-0.096
14,MRPS27 isoform 2 (UniProt Q92552),-0.059
15,NTMT1 (UniProt Q9BV86),-0.049
16,MKRN2 (UniProt Q9H000),-0.017
17,NUDT16 (UniProt Q96DE0),-0.006
18,MIS12 (UniProt Q9H081),-0.022
19,MT-ND2 (UniProt P03891),-0.003
20,NUDCD2 (UniProt Q8WVJ2),0.037
21,MTFR1L (UniProt Q9H019),0.028
22,NAPG (UniProt Q99747),-0.077
23,OAT (UniProt P04181),-0.045
24,OPA1 isoform 2 (UniProt O60313),-0.037
25,MORF4L2 (UniProt Q15014),0.091
26,MMADHC (UniProt Q9H3L0),0.077
27,MYLK (UniProt Q15746),-0.21
28,NOL11 (UniProt Q9H8H0),0.025
29,MNAT1 (UniProt P51948),0.068
30,NUP210 (UniProt Q8TEM1),-0.028
